# Bioassay records as filed in PubChem BioAssay.
# Shh pathway inh: blocks Sonic Hedgehog signaling; Shh-LIGHT2 Gli-luciferase reporter, 30 h; inhibition, % (test concentration not listed); 2.1% of 22,000 active; AID 2313;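 active means mean inhibition across valid replicates above about 65%, limit read from the data; inconclusive means mean under the limit, yet half or more replicates past it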;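 further: pathway switched on by Shh-conditioned medium diluted 1 in 25 in low serum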
# NOMO-1 viab: STK33 inhibitor candidate reducing NOMO-1 cell viability. 7.5% of 37,000 active. inhibition, % (test concentration not listed). NOMO-1 AML viability, CellTiter-Glo luminescence, 72 h. AID 2330; in the data active means inhibition above about 80%; inconclusive means no clear call, values can overlap the other calls
# MITF inhib: inhibitors of MITF. TRPM1 promoter luciferase, luminescence, 24 h. inhibition, % (concentration not given with the values). 0.28% of 37,000 active; in the data active means inhibition above about 85%; inconclusive means no clear call, values can overlap the other calls; inactive means below about 68%;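 further: human melanocyte line stably carrying TRPM1 promoter luciferase reporter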
# An asterisk follows results filed as active; ? = inconclusive; nt = no result shown. The list is not random: actives were taken first. Their share in the collection is about 7.8%.
SMILES,Shh pathway inh,NOMO-1 viab,MITF inhib
C[C@@H]1CN([C@H](C)CO)C(=O)c2cccc(NC(=O)c3ccncc3)c2O[C@H]1CN(C)Cc1ccc(Oc2ccccc2)cc1,?,91*,28
O=c1cc(CSc2ccccn2)c2ccc(O)cc2o1,-19,20,-48
Cc1nn(-c2ccccc2)c(N)c1C(N)=S,3,10,-8
O=C(CC1NC2CCCCC2NC1=O)Nc1ccccc1 (stereo unspecified),nt,-5,5
Cc1ccc(S(=O)(=O)Nc2cccc3c2O[C@H](CN(C)Cc2ccc(Cl)c(Cl)c2)[C@@H](C)CN([C@@H](C)CO)C3=O)cc1,13,37,3
C[C@H]1CN([C@@H](C)CO)C(=O)c2cc(NC(=O)Nc3cccc4ccccc34)ccc2O[C@H]1CN(C)Cc1ccc(C(F)(F)F)cc1,nt,1,29
CC(C)NC(=O)Nc1ccc2c(c1)CC(=O)N([C@@H](C)CO)C[C@H](C)[C@H](CN(C)Cc1ccc(C(F)(F)F)cc1)O2,12,23,-5
CC(C)N(Cc1nc(-c2ccc(Cl)cc2)no1)S(=O)(=O)c1ccc(F)cc1,nt,61,23
COC(=O)c1cc(NC(=O)c2ccco2)cc(C(=O)OC)c1,27,-8,6
COc1ccc(OC)c(C(=O)CCC(=O)Nc2ccc(Cl)cc2)c1,nt,8,14
O=C(O)C1C2C=CC(O2)C1C(=O)Nc1ccc(S(=O)(=O)N2CCc3ccccc32)cc1 (stereo unspecified),nt,21,-4
COc1ccc(OC)c(S(=O)(=O)c2ccc(Br)cc2)c1,-29,25,2
CC(=O)OCC1(C)CC2[C@]3(CO[C@@]24CCC2[C@@]5(C)CC[C@H](O[C@@H]6OC[C@@H](O)[C@H](O)[C@H]6O)[C@@](C)(CO)C5CC[C@@]2(C)[C@]4(C)C[C@H]3O)[C@@H](O)C1 (stereo partly specified),76*,123*,7
C[C@H](CO)N1C[C@H](C)[C@H](CN(C)Cc2ccc(Oc3ccccc3)cc2)Oc2c(NC(=O)Nc3ccccc3)cccc2C1=O,-64,73,-1
C[C@H]1CN([C@@H](C)CO)C(=O)c2cc(NC(=O)Nc3ccccc3)ccc2O[C@H]1CN(C)Cc1ccncc1,30,98*,-19
COc1ccc(C(NC(C)=O)c2c(O)ccc3ccccc23)cc1OC (stereo unspecified),nt,-20,7
C[C@H](CO)N1C[C@H](C)[C@H](CN(C)Cc2ccc(C(=O)Nc3ccccc3N)cc2)Oc2c(NC(=O)Nc3ccc(C(F)(F)F)cc3)cccc2C1=O,nt,60,-19
COc1ccc(S(=O)(=O)N(C)C[C@@H]2Oc3c(NC(=O)Nc4ccc(F)cc4)cccc3C(=O)N([C@H](C)CO)C[C@@H]2C)cc1,68*,33,2
C[C@@H]1CN([C@H](C)CO)C(=O)c2cc(NC(=O)Nc3ccc(C(F)(F)F)cc3)ccc2O[C@H]1CN(C)Cc1ccc(C(F)(F)F)cc1,4,114*,15
C[C@H](CO)N1C[C@H](C)[C@H](CN(C)Cc2ccc(C(F)(F)F)cc2)Oc2c(NC(=O)Nc3ccc(F)cc3)cccc2C1=O,-86,69,29
OC(CNC1CCCC1)Cn1c2ccc(Cl)cc2c2cc(Cl)ccc21 (stereo unspecified),nt,119*,31
COc1ccc(S(=O)(=O)Nc2ccc3c(c2)CC(=O)N([C@@H](C)CO)C[C@H](C)[C@H](CN(C)Cc2ccc(C(=O)Nc4ccccc4N)cc2)O3)cc1,nt,140*,0
COc1ccc([N+](=O)[O-])cc1NC(=O)CN(c1ccc(Br)c(C)c1)S(C)(=O)=O,nt,27,-11
CCn1c(SCC(=O)Nc2ccc([N+](=O)[O-])cc2)nnc1-c1ccccc1F,nt,13,22
CCSc1ncc(Cl)c(C(=O)Nc2nnc(SCc3ccccc3F)s2)n1,nt,14,17
SMILES,Shh pathway inh,NOMO-1 viab,MITF inhib
Cc1ccc2oc(C(=O)Nc3sc4c(c3C(=O)NC3CCS(=O)(=O)C3)CCC4)c(C)c2c1 (stereo unspecified),nt,106*,11
Cc1ccc(S(=O)(=O)N(C)C[C@H]2Oc3c(NC(=O)Nc4ccc(C(F)(F)F)cc4)cccc3C(=O)N([C@@H](C)CO)C[C@@H]2C)cc1,-29,63,3
COc1ccc(S(=O)(=O)Nc2ccc3c(c2)CC(=O)N([C@@H](C)CO)C[C@H](C)[C@@H](CN(C)Cc2ccc(C(=O)Nc4ccccc4N)cc2)O3)cc1,nt,45,6
C[C@@H]1CN([C@H](C)CO)C(=O)c2cc(NC(=O)CCC(F)(F)F)ccc2O[C@@H]1CN(C)Cc1ccc(C(=O)Nc2ccccc2N)cc1,nt,104*,15
O=C(c1ccc(Br)cc1)N1Cc2ccccc2NC1=S,5,125*,-6
COC(=O)CCSc1nc2sc3c(c2c(=O)n1-c1cccc(C)c1)CC(C)(C)OC3,nt,23,12
